Holding throughout (test): NCI-60 one-dose screen, 48 h (100 = growth as untreated, 0 = no growth, -100 = all killed)
For test [1], the system named is HCT-15 colon. Particulars: 10 µM unless noted.
Test [2] relates to HT29 colon. Particulars: 10 µM unless noted.
Test [3] has as its system SNB-75 CNS. The following applies: 10 µM unless noted.
For test [4], the system named is SNB-19 CNS. The following applies: 10 µM unless noted.
The test system of test [5] is U251 CNS. Particulars: 10 µM unless noted.
For test [6], the system named is PC-3 prostate. The following applies: 10 µM unless noted.
The test system of test [7] is SK-MEL-5 melanoma. The following applies: 10 µM unless noted.
In test [8] the test system is UACC-62 melanoma. The following applies: 10 µM unless noted.
Test [9] has as its system SK-MEL-28 melanoma. The following applies: 10 µM unless noted.
The subject of test [10] is EKVX NSCLC. Particulars: 10 µM unless noted.
The test system of test [11] is UO-31 renal. The following applies: 10 µM unless noted.
The subject of test [12] is TK-10 renal. The following applies: 10 µM unless noted.
Test [13] has as its system ACHN renal. Particulars: 10 µM unless noted.
Test [14] relates to CAKI-1 renal. Particulars: 10 µM.
Test [15] relates to A498 renal. The following applies: 10 µM unless noted.
Test [16] concerns CCRF-CEM leukemia. The following applies: 10 µM unless noted.
The subject of test [17] is SN12C renal. Particulars: 10 µM unless noted.
Test [18] concerns MOLT-4 leukemia. Particulars: 10 µM unless noted.
Test [19] relates to SK-MEL-2 melanoma. Particulars: 10 µM unless noted.
Test [20] deals with LOX IMVI melanoma. The following applies: 10 µM unless noted.

About 83,000 compounds went through this panel and 20% of them were active in at least one assay; those are over-represented in the sample as a whole.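 Step 1: grow cells in 96-well plates. Step 2: add test compound at a single concentration. Step 3: incubate 48 h. Step 4: record percent growth.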 Unmarked numbers belong to inactive results. Active and inactive are the calls of the source. The calls were made as follows: active = growth percent below 10; inactive = the rest.

`Cn1cc(-c2nn3c(=O)cc(-c4ccccc4)nc3s2)c2cc(F)ccc21`: the growth is 29.6% in test [1]; 33.3% in [2]; 30.9% in [3]; 65.6% in test [4]; 48.5% in [5]; 34.8% in [6]. Besides, the growth in [7] was 43.8%; in test [8], 33.9%; in test [9], 45.2%; in test [10] it was 64.3%; in test [11], 57.1%; in test [12], 85.6%. The growth is 37.7% in [13], 31.6% in [14], 62.5% in [15] and 52.8% in test [16].
As for `CCCCCCNC(=O)Oc1ccc(/C(=C(/C)c2ccccc2)c2ccc(OCCN(C)C)cc2)cc1`, the growth in [1] is -32.3% (active); in test [2], -25.6% (active); in test [3], 73.5%; in test [4] it was 64.4%; in [5], 54.7%; in test [6], 70.6%. Also, the growth in test [7] was 78.2%; in [8], 52.8%; in [9], 55.1%; in test [10] it was 72.2%; in [17] it was 63.6%; in test [11] it was 53.9%. In addition, the growth is 83% in [12]; 71.3% in test [13]; 50.9% in test [14]; 76.5% in [15]; 67.9% in [16]; 34.7% in test [18].
On to `C#C[C@]1(O)CC[C@H]2[C@@H]3CC=C4c5sc(Nc6cc(Cl)ccn6)nc5CC[C@]4(C)[C@H]3CC[C@@]21C`, for which the growth in test [1] is 3.75% (active); in test [2], 21.4%; in [3] it was -33.2% (active); in test [4], -1.08% (active); in test [5], 15.1%; in test [6], 7.93% (active). Also, the growth in test [7] is -58.9% (active); in test [8] it was -17% (active); in [9], -47.3% (active); in test [19], -4.31% (active); in test [10], -1.83% (active); in test [17] it was 53.6%. For the same compound, the growth in [11] was -51.3% (active); in test [12], 35.4%; in test [13], 32.5%; in test [14], -19.9% (active); in test [15], -42.4% (active); in [16], 9.26% (active). Further, the growth in [18] was 4.35% (active).
For the compound `O=C(NCCCNc1cc(-c2cn(-c3ccccc3)nc2-c2cccc(O)c2)ccn1)Nc1cccc(C(F)(F)F)c1`, the growth in test [1] was -25.3% (active); in test [2], 9.99% (active); in [3] it was 45%; in [4], 42.8%; in [5], 33.5%; in [6], 27.1%. Further, the growth in [7] is 37.8%; in test [20] it was 8.34% (active); in test [9] it was -12.1% (active); in test [19] it was 58.1%; in test [10], 45.7%; in test [17], 56.5%. The growth in test [11] is 23.8%; in [12] it was 88.3%; in test [13], 47.6%; in [14], 36.9%; in test [15], 18.3%; in [16], 29.2%. In addition, the growth in test [18] is 11.6%.
For the compound `C#C[C@]1(O)CC[C@H]2[C@@H]3CC=C4c5sc(Nc6ccncc6)nc5CC[C@]4(C)[C@H]3CC[C@@]21C`, the growth was -71.4% (active) in test [1]; -4.61% (active) in test [2]; -49.4% (active) in test [3]; -36.8% (active) in test [4]; 1.97% (active) in [5]; 1.86% (active) in [6]. For the same compound, the growth was -83.9% (active) in test [7]; -22.8% (active) in test [8]; -55.1% (active) in test [9]; -15% (active) in test [19]; -13.7% (active) in [10]; 44.1% in test [17]. The growth in test [11] is -61.8% (active); in test [12], 12%; in test [13] it was 18.8%; in [14], -19.4% (active); in [15] it was -52.2% (active); in test [16], 4.46% (active). The growth in test [18] is -18.3% (active).
Regarding `COc1ccc(C(=O)c2c(N)c(C#N)cn2-c2cccc(OC)c2)cc1`, the growth is 19.8% in [1]; 7.88% (active) in [2]; -23.4% (active) in [3]; 26.8% in test [4]; 33.8% in test [5]; 33.9% in test [6]. In addition, the growth in [7] is 35.1%; in test [20] it was 37.9%; in [9], 45.8%; in test [19], 28.8%; in test [10] it was 38.7%; in test [17] it was 32.4%. The growth in [11] is 33.8%; in test [12], 69.2%; in [13] it was 38.5%; in test [14] it was 30.5%; in test [15] it was -1.17% (active); in test [16] it was 18.1%. Further, the growth in test [18] was 29.3%.
Turning to `O=C1c2c(c3c4cccnc4[nH]c3c3ccc4ccccc4c23)C(=O)N1CCN1CCNCC1`, the growth is 3.44% (active) in [1]; 57.9% in test [2]; 84% in [3]; 76.3% in [4]; 56.2% in test [5]; 66.8% in test [6]. Moreover, the growth in test [7] was 91.7%; in [8], 79.6%; in test [19], 113%; in [10] it was 92.4%; in test [11] it was 58%; in test [12], 136%. Besides, the growth in test [13] was 37%; in test [14] it was 52.2%; in test [15], 70.2%; in test [16], 27.2%; in [18], 8.49% (active).
As to `CC(C)(C)n1nnnc1C(Nc1nccs1)c1cc2cccc3ccc4cccc1c4c32` (stereo not given), the growth was 93.2% in test [1]; 104% in [2]; 95.7% in test [3]; 88.8% in test [4]; 89.3% in test [5]; 90.1% in test [6]. In addition, the growth is 94% in test [7]; 48.8% in [8]; 101% in [9]; 91% in test [10]; 98.5% in [17]; 84.9% in test [11]. In addition, the growth in test [13] was 97.4%; in test [14], 51.1%; in [16] it was 98.7%; in test [18] it was 96.6%.
Consider `O=c1c2c(O)cccc2oc2c3c(cc(O)c12)O[C@H]1OC=C[C@@H]31`, for which the growth in test [1] is 87.8%; in test [2] it was 88.9%; in test [3], 85.7%; in [4], 96.8%; in test [5], 92.9%; in [6], 90.1%. The growth in [7] was 81.1%; in test [8], 81%; in test [9], 108%; in test [19], 95.5%; in test [10] it was 42.8%; in test [17], 92.6%. Further, the growth is 79.3% in test [11]; 89.5% in [12]; 74.9% in [13]; 92.7% in test [16]; 88.5% in test [18].

(Values after PubChem BioAssay (NCI).)
